Screen size: about 87,000 compounds; about 360 (0.41%) were called active. What follows is part of a selection rich in actives, with near analogues and random picks from the rest. Values without a mark were called inactive. No stated cut-off is given here; in the data, active means cytotoxicity above about 50%; inactive means the rest.
Experiment: HT1080 cell viability loss – fluorescence readout (AID 620);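 further: cells exposed to compound overnight then 4 h with Alamar Blue; 0% = vehicle DMSO and 100% = killing control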
Settings: at 10 µM, stronger effect = higher value

Row | Structure (SMILES) | cytotoxicity
1 | CCN1C(=O)/C(=C/N2CCc3ccccc32)SC1=S | 5.1%
2 | CCOC(=O)Cn1c(=O)oc2cc(S(=O)(=O)N3CCN(c4ccccn4)CC3)ccc21 | -4.7%
3 | Cc1cc(C(=O)CSc2nnnn2C)c(C)n1-c1ccc2c(c1)OCCO2 | 13.4%
4 | Cc1cccc(C)c1NC(=O)CSc1nc(-c2ccco2)cc(C(F)(F)F)n1 | 3.3%
5 | Cc1cccc(-n2nnnc2SCC(=O)NCCN2C(=O)CSC2=O)c1 | -3.3%
6 | Cc1cccc2cc3c(N)c(C(=O)N4CCOCC4)sc3nc12 | 59% (active)
7 | COc1ccc(C(=O)N2CCN(c3cccc(Cl)c3)CC2)cc1 | -4.7%
8 | O=C1NC(c2cccs2)Nc2ccccc21 (centres undefined) | 10.2%
9 | Cc1ccccc1C(NC(N)=O)c1ccccc1 (centres undefined) | 0.3%
10 | O=C(COC(=O)c1cnccn1)NCCc1ccccc1 | -15.3%
11 | COc1ccc(OC)c(S(=O)(=O)N2c3ccccc3CC2C)c1 (centres undefined) | 10.1%
12 | Cc1cc(F)c(F)c(C(=O)N2CCN(C)CC2)c1Cl | 6.8%
13 | Cc1ccccc1-n1cnc2cc(NCc3cccs3)ccc21 | 33.7%
14 | CC(C)Sc1nc(-c2ccccc2)cc(=O)[nH]1 | 16.9%
15 | Cc1ccc2nc(N/N=C\c3ccc([N+](=O)[O-])o3)nc(-c3ccccc3)c2c1 | 13.6%
16 | Cc1ccc2c(c1)c1c3n2CCN(C(=O)C2CC2)C3CCC1 (centres undefined) | -15.3%
17 | CC(C(=O)Oc1ccc2c(c1)OCO2)N1C(=O)c2ccccc2C1=O (centres undefined) | 3.4%
18 | O=C(NCc1ccccc1)C1(c2ccccc2)CCN(S(=O)(=O)c2ccccc2)CC1 | -1.9%
19 | COC(=O)[C@@H]1C[C@H]2CC[C@H](O)C[C@H]2N1Cc1ccc(-c2ccccc2)cc1 | 68.8% (active)
20 | Cc1ccc(C2CC(=O)Nc3cc4c(cc32)OCCO4)s1 (centres undefined) | 7.9%
21 | CNC(=O)[C@@]1(Cc2ccccc2)C=C[C@@H](C)N1C(=O)OC | -24.6%
22 | COc1cccc(-n2nnnc2SCC(=O)NC2CCCC2)c1 | -4.7%

Row | Structure (SMILES) | cytotoxicity
23 | O=C(Nc1cccc(Cl)c1)N(CCN1CCOCC1)Cc1cccc(Cl)c1 | 24%
24 | Cc1nc2c(cnn2-c2ccccc2Cl)c(=O)n1-c1ccc(N2CCC(C)CC2)cc1 | 0.5%
25 | Cc1ccsc1C(=O)N1CC(=O)Nc2ccccc21 | -1.3%
26 | Cn1c(N)c(C(=O)COC(=O)c2ccco2)c(=O)n(C)c1=O | -0.9%
27 | O=c1c2ccccc2nnn1CSc1nc2ccccc2c(=O)n1Cc1ccco1 | -4.3%
28 | O=C(Cn1nnc(-c2ccccc2NC(=O)c2cccs2)n1)Nc1ccccc1 | 0.3%
29 | CCOC(=O)c1ccccc1NC(=O)Nc1ccc(OC)c(OC)c1 | -1.4%
30 | CCOC(=O)c1ccccc1NS(=O)(=O)c1ccc(C)cc1 | 6.9%
31 | CC1=C(C)CC(C(=O)NCC(=O)c2ccccc2)C(C(=O)O)C1 (centres undefined) | -5%
32 | COc1ccc(S(=O)(=O)N2CCN(S(=O)(=O)c3ccc4c(c3)OCCO4)CC2)cc1 | 2.3%
33 | Nc1cccc(Nc2nc(OC(C(F)(F)F)C(F)(F)F)nc(OC(C(F)(F)F)C(F)(F)F)n2)c1 | -15.3%
34 | CCOC(=O)c1c(C)[nH]c2cc(Br)c(OC)cc12 | -9%
35 | Cn1c(=O)c2c(nc(CN3CCN(c4ccccc4)CC3)n2CCN2CCOCC2)n(C)c1=O | 8.9%
36 | CCOc1ccc(NC2=NC(C(=O)NCc3ccccc3)CC(=O)N2)cc1 (centres undefined) | 7.4%
37 | CCn1ncc(C2=NOC(C(=O)NCc3ccc(Cl)cc3)C2)c1C (centres undefined) | 71.2% (active)
38 | CC(C)=CCC/C(C)=C/CC(C)(C)CNCCN1CCNCC1 | 56.1% (active)
39 | COc1ccccc1C(=O)NC1CCCCCCC1 | 3.1%
40 | O=C(c1c[nH]c2ccc(F)cc2c1=O)N1CCCCCC1 | 67.1% (active)
41 | c1ccc(-n2nnnc2SCCCSc2nc3ccccc3s2)cc1 | 5.7%
42 | CCC(=O)N1CCN(c2ccc(NC(=O)c3cc4ccccc4o3)cc2)CC1 | 1.3%
43 | CCCCS(=O)(=O)c1sc2nc(C)cc(C)c2c1N | 12.9%
44 | O=C(O)C1CC=CCC1C(=O)Nc1ccc(S(=O)(=O)N2CCCc3ccccc32)cc1 (centres undefined) | -8.5%

Row | Structure (SMILES) | cytotoxicity
45 | CCCC(=O)N1CCN(c2ccc(NC(=O)c3cc4ccccc4o3)cc2Cl)CC1 | 69.8% (active)
46 | COc1cc(NC(=O)COc2ccc(F)cc2)nc(OC)n1 | 5%
47 | COC(=O)C1=[N+]([O-])OC(C(=O)OC)C1c1c[nH]c2ccccc12 (centres undefined) | 41.5%
48 | O=C(CCn1cccc1)Nc1ccccc1F | -5.1%
49 | Cc1nn(-c2ccccc2)c2sc(C(=O)OCN3C(=O)c4ccccc4C3=O)cc12 | -4%
50 | Cc1ccc(C(=O)c2nocc2C(=O)c2cccs2)cc1 | -9.5%
51 | COC(=O)c1cc2ccsc2n1Cc1cc(=O)n2ccccc2n1 | 60.2% (active)
52 | O=c1c2cc(Br)ccc2nc2n1CCCCC2 | -8.5%
53 | COc1ccc(-c2c/c(=N\c3nc(-c4ccccc4)c(C)s3)c3ccccc3o2)cc1O | 60% (active)
54 | C=CS(=O)(=O)c1ccc(Oc2ccc(S(=O)(=O)C=C)cc2)cc1 | 76.4% (active)
55 | COc1ccccc1NC(=O)N(Cc1ccco1)Cc1cc2ccc(C)c(C)c2[nH]c1=O | 58.4% (active)
56 | Cc1ccccc1-n1c(SCC(=O)N2CCN(c3ccccc3)CC2)nnc1-c1ccncc1 | -3.7%
57 | CCOC(=O)c1c(C)cc(=O)oc1C | -21.5%
58 | O=S(=O)(c1cccc(-c2csc(-c3ccccc3)n2)c1)N1CCOCC1 | 2%
59 | CCCCCCSC1=C(C#N)C(c2ccc(C)o2)CC(=O)N1 (centres undefined) | 29.7%
60 | N#CC1=C(N)C(C#N)(C#N)[C@H](c2ccoc2)[C@H]2CN(Cc3ccccc3)CC=C12 | 66.1% (active)
61 | FC(F)(F)c1cc(-c2ccco2)nc(-n2nnc3ccccc32)n1 | -10.9%
62 | O=C(N1CCOCC1)N1CCN(c2ccccn2)CC1 | 6.2%
63 | CC(C)CCn1c(N)c(S(=O)(=O)c2cccs2)c2nc3ccccc3nc21 | 57% (active)
64 | CCn1c(SCC(=O)c2cc(C)n(C)c2C)nnc1-c1ccccc1 | 15.3%
65 | Cc1cc(C(=O)CSc2nncs2)c(C)n1-c1ccc2c(c1)OCO2 | 24.4%
66 | CCOc1ccc(S(=O)(=O)N2CCN(C)CC2)c(C)c1C | 11.2%

Row | Structure (SMILES) | cytotoxicity
67 | COc1ccccc1-c1cc(C(F)(F)F)nc(S(=O)(=O)CCCC(=O)O)n1 | -3.7%
68 | Cc1ccc(C(=O)c2c(C)oc3c2C(=O)C(=O)c2ccccc2-3)cc1 | -5.2%
69 | Nc1cccc(-c2nc3ccccc3[nH]2)c1 | -3.9%
70 | Cc1c(C(=O)OC2CCCCC2)[nH]c2c1C(=O)CC(C)(C)C2 | -1.3%
71 | CCn1cnc2cc(NS(=O)(=O)c3ccc(C)cc3)ccc21 | 11.7%
72 | Cc1cccc(NC(=S)N2N=CCC2c2ccccc2)c1 (centres undefined) | -1.4%
73 | C(=C\c1ccccc1)/CSc1nnc(-c2ccncc2)n1Cc1ccco1 | -2.1%
74 | CC(=O)n1nc(-c2ccccc2)nc1NCc1ccc(F)cc1 | -1.3%
75 | CSc1nccc(-c2nn(-c3ccc(C)cc3)ccc2=O)n1 | 56.4% (active)
76 | CC(NS(=O)(=O)c1ccc(OCC(=O)N2CCOCC2)cc1)c1ccccc1 (centres undefined) | 0.3%
77 | CC(C)CNC(=O)C1CCN(c2ccc(S(=O)(=O)N3CCOCC3)cc2Cl)CC1 | -20.4%
78 | O=C(NCc1ccc(F)cc1)C1CCN(C(=O)NCc2ccccc2)CC1 | -1%
79 | COc1ccc(S(=O)(=O)N2c3cc(Cl)ccc3Oc3nc4ccccc4nc32)cc1 | 70.2% (active)
80 | CCOc1ccc(C(=O)Cc2ccc3oc(C(=O)O)cc3c2)c(O)c1 | -8.8%
81 | Cn1c(=NC(=O)CCl)sc2ccccc21 | 98.2% (active)
82 | O=S(=O)(Nc1ccccn1)c1ccc(Cl)cc1 | -6.1%
83 | CCc1c(C)sc(NC(=O)C2CCCO2)c1C#N (centres undefined) | 0.6%
84 | O=C(Nc1ccc(N2CCOCC2)c(Cl)c1)c1ccc(F)cc1 | 56.2% (active)
85 | COc1ccc(NS(=O)(=O)c2cc(C)ccc2C)cc1 | 2.8%
86 | CC1CCN(S(=O)(=O)c2ccc3c(c2)C(=NO)c2cc(S(=O)(=O)N4CCC(C)CC4)ccc2-3)CC1 | 4.2%
87 | Cc1ccc(N2CCN(S(=O)(=O)c3ccc(F)cc3)CC2)c(C)c1 | -3.9%
88 | Cn1c(=O)c2c(-c3ccccc3)n(-c3ccccc3O)cc2n(C)c1=O | 35.8%

Row | Structure (SMILES) | cytotoxicity
89 | Cc1oc2c(c1C(=O)c1ccccc1)C(=O)C(=O)c1ccccc1-2 | 107% (active)
90 | Brc1ccc(C2=Nn3c(nnc3-c3n[nH]c4c3CCC4)SC2)cc1 | 56.3% (active)
91 | O=C(C1CC1)N1CCN=C1SCc1ccccc1Cl | -3.4%
92 | CC(C)C1N=C2c3ccccc3N=C(SCc3cc(=O)n4ccccc4n3)N2C1=O (centres undefined) | 2.9%
93 | COC(=O)Nc1ccc(S(=O)(=O)N2CCCc3ccccc32)cc1 | 53% (active)
94 | Nc1nonc1C(=O)NCCNCc1ccccc1OCc1ccccc1F | 0.5%
95 | CCOc1ccc(-c2cc(C(=O)N3CCN(C)CC3)c3ccccc3n2)cc1 | 3.8%
96 | Fc1ccc(N2CCN(c3nc(-c4ccco4)cc(C(F)(F)F)n3)CC2)cc1 | -8.6%
97 | CN(C)c1ccc(C(=O)c2ccccc2)cc1 | -16.8%
98 | CSc1cc(-c2ccccc2)n(Cc2ccccc2Cl)c(=O)c1C#N | 57.5% (active)
99 | COC(=O)CSc1nc(-c2ccc(F)cc2)cc(C(F)(F)F)n1 | -10%
100 | COc1cc(NS(=O)(=O)c2cc(C)ccc2OC)c(OC)cc1Cl | -2.6%
101 | Cc1ccc(-c2noc(-c3ccccc3C(=O)N3CCOCC3)n2)cc1 | -2.2%
102 | CCSc1nnc(NC(=O)c2ccccn2)s1 | -11%
103 | Cc1c(C(=O)N2CCOCC2)[nH]c2c1C(=O)CC(c1ccccc1Cl)C2 (centres undefined) | 34.2%
104 | COc1ccc(Cl)cc1N(CC(=O)Nc1ccccc1C(=O)NCc1ccco1)S(C)(=O)=O | 4.2%
105 | Cc1ccc(C(C#N)c2ccc3c(C(F)(F)F)cc(C(F)(F)F)nc3n2)cc1 (centres undefined) | -12.2%
106 | O=C(C1CC1)N1CCN=C1SCc1ccccc1 | -4.5%
107 | O=C(c1ccc(F)cc1)N1CCN(c2ncccn2)CC1 | 2%
108 | COc1cccc(N2CCN(C(=O)c3[nH]c(C)c(C(C)=O)c3C)CC2)c1 | 51% (active)
109 | CCCCCCCCCCn1c2c(c(=N)c3c1CCC3)CCC2 | 38.3%

Reference: PubChem BioAssay AID620 (Sanford-Burnham Center for Chemical Genomics, 2007)
